Most compounds without a hit are left out; they make up all but 32% or so of the library.
CYP2C9 activ: CYP2C9 (human) activation; 1.4% of 96,000 active; AID 1024; activation factor at 5 µM; recombinant CYP2C9, luciferin-H conversion, luminescence; active compounds read high; factor 1 = untreated enzyme, 0 = blocked; P11712;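 active = activation factor of 2 or more for CYP2C9 at a 5 µM dose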;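 also: 0 = sulfaphenazole-blocked wells and 1 = vehicle-only wells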
Target sequence (P11712 whole entry, looked up): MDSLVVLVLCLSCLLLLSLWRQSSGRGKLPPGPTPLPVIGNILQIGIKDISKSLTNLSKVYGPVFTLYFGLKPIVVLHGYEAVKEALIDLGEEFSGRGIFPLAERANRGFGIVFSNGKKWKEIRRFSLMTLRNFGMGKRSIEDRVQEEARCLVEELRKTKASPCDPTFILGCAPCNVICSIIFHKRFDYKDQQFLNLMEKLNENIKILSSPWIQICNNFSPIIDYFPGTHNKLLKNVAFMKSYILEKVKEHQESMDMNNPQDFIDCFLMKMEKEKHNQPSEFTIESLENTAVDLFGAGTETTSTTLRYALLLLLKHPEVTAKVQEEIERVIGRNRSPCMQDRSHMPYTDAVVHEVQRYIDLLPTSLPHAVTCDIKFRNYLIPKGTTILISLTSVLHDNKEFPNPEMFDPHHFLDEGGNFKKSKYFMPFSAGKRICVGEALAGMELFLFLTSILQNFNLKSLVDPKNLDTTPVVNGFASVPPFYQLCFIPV
CYP2C9 inhib: human CYP2C9 inhibition; P11712; CYP2C9 Supersomes, luciferin-H conversion, luminescence; inhibition, % at 5 µM; 20% of 96,000 active; AID 777;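 active = blocking of liver enzyme CYP2C9 beyond about 50% at 5 µM, limit read from the data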
PostGolgi ctrl: inhibits growth of the yeast control strain. efflux-deficient yeast background strain, growth absorbance A615, 16 h. inhibition, % at 10 µM. 5% of 98,000 active. AID 738
CYP2C19 activ: activators of human cytochrome P450 2C19; P33261; activation factor at 5 µM; recombinant CYP2C19, luciferin-H EGE luminescence; active compounds read high; 0 = fully inhibited enzyme, 1 = untreated enzyme; 96,000 tested, under 10 active;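 active = activation factor of at least 2 at 5 µM in the primary screen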;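 also: 0 = wells with 2.5 mM tranylcypromine and 1 = vehicle-only wells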
PostGolgi yeast: growth inhibition of a yeast mutant, post-Golgi transport screen | post-Golgi transport phenotypic cell assay | inhibition, % at 10 µM | 0.9% of 98,000 active;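 also: yeast cells grown in 1536-well plates; yeast grown about 18 h at 30C before absorbance read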
CYP2C19 inhib: inhibitors of human CYP2C19; P33261; CYP2C19 Supersomes, luciferin-H EGE luminescence, 30 min; inhibition, % at 5 µM; 21% of 96,000 active; AID 778;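 active = CYP2C19 inhibition above a set limit at 5 µM in the primary screen, cut at about 50% in these data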;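 also: plate controls were negative control wells for no effect and 2.5 mM tranylcypromine positive control for full effect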
* hit, by the source's call; x = no result given. Rule as the data show it, unless noted: active = inhibition above about 30%; inactive = the rest.

SMILES	CYP2C9 activ	CYP2C9 inhib	PostGolgi ctrl	CYP2C19 activ	PostGolgi yeast	CYP2C19 inhib
O=C(c1ccc2ccccc2c1)N1CCN(c2ccccc2)CC1	1.1	-8.6	22.0	0.4	-16.8	62.5*
CCOC(=O)c1cc2oc(C(c3nnnn3C3CCCCC3)N3CCOCC3)cc2[nH]1 (configuration not stated)	x	x	13.8	x	-1.4	x
Cc1cc(S(=O)(=O)N(Cc2ccc(F)cc2)CC2CCCO2)ccc1-n1cnnn1 (configuration not stated)	0.9	13.3	1.6	0.4	6.2	56.3*
COc1ccc(S(=O)(=O)N(C)c2ccc(C(=O)N3CCOCC3)cc2)cc1	0.9	8.0	1.8	0.9	5.0	8.0
CC(C)C(NC(=O)c1cccs1)c1nnc(SCC(=O)Nc2nccs2)n1C (configuration not stated)	0.6	41.3	-0.6	0.9	6.5	6.1
COc1ccc(-c2cc3ccccc3n2CC(O)CN2CCOCC2)cc1 (configuration not stated)	0.4	63.1*	7.9	0	-0.4	95.2*
Cc1cc(C)nc(SCc2nc(N)nc(-c3ccccc3O)n2)n1	0.6	35.8	6.3	0.1	15.3	85.1*
COc1ccccc1CN1C(=O)CN(C2CCCCCC2)C(=O)C1c1ccc(F)cc1 (configuration not stated)	0.6	44.2	48.5*	0.4	-0.6	57.4*
Cn1c(=O)c2c(nc(SCC(=O)NCc3ccc4c(c3)OCO4)n2Cc2ccccc2)n(C)c1=O	0.9	5.8	-0.3	0.9	2.3	11.5
Cc1cc(S(=O)(=O)NCc2cccnc2)ccc1-n1cnnn1	1.2	-18.7	-2.3	0.6	1.3	37.1
c1ccc(CCn2nnnc2C(c2cccnc2)N2CCN(c3nc4ccccc4s3)CC2)cc1 (configuration not stated)	0.6	36.3	14.8	0.4	42.6*	58.7*
c1ccc(Cn2nnnc2CN2CCOCC2)cc1	1.1	-6.2	-5.7	0.9	-3.8	12.1
O=C(N1CCCCCC1)N1CCN(S(=O)(=O)c2ccccc2)CC1	0.9	8.0	6.2	0.9	1.1	7.5
COc1ccccc1S(=O)Cc1ccc(C(=O)NC2CCCC2)o1 (configuration not stated)	0.5	54.9*	12.6	0.9	-3.2	13.4
COc1ccc(S(=O)(=O)NCc2ccc3c(c2)OCO3)cc1C	0.8	24.0	2.1	0	4.0	99.9*
COc1ccc(OC(C)C(=O)N2CCC(C)CC2)cc1 (configuration not stated)	1	0.2	5.3	0.8	19.8	16.5
O=C(NCc1ccco1)C12CN(Cc3ccccc3)CC1C(c1cccc([N+](=O)[O-])c1)=NO2 (configuration not stated)	0.8	16.9	7.2	0.8	-9.0	20.5
COc1ccc(C2C(C#N)=C(SC)NC3=C2C(=O)CC(C)(C)C3)cc1 (configuration not stated)	0.3	73.3*	9.0	0.5	4.8	49.6
Cc1cc(C)n(-c2cc(N3CCOCC3)nc(-c3ccccc3)n2)n1	0.7	26.7	42.1*	0.8	0.1	22.1
S=C(c1ccc2c(c1)OCO2)N1CCCC1	1	2.3	2.7	0.6	-15.3	41.0
Nn1c(CSc2nc3ccccc3o2)nnc1CSc1nc2ccccc2o1	0.3	66.3*	27.4	0.3	-15.5	71.6*
CN1CCN(C(=O)c2cccc(S(=O)(=O)N3CCCCC3)c2)CC1	1	2.5	11.4	1	7.5	-3.2
Cc1cccc(NC(=O)CNc2cc(C)ccc2C)c1	0.7	26.1	11.5	0.2	18.0	84.2*
COc1cc(CSc2nnnn2-c2ccc(C)cc2)cc(OC)c1OC	0.4	64.1*	2.5	0.7	-6.7	34.2
COc1ccc(-n2nnc3c(=O)n(Cc4ccccc4C)cnc32)cc1	0.7	25.7	3.0	0.9	1.3	8.9
SMILES	CYP2C9 activ	CYP2C9 inhib	PostGolgi ctrl	CYP2C19 activ	PostGolgi yeast	CYP2C19 inhib
COCCn1c(C)cc(C(=O)COC(=O)CCc2ccc(S(=O)(=O)N3CCOCC3)cc2)c1C	1.1	-5.5	3.9	1	-3.5	0.0
NC(=O)C1CCN(S(=O)(=O)c2cccc(C(=O)O)c2)CC1	1	0.6	-6.5	1	-2.4	-2.5
O=S(=O)(NCCO)c1cccc2cccnc12	0.6	36.1	0.8	0.8	-0.6	19.5
CCOc1ccc2nc(SCC(=O)N(C)C)[nH]c2c1	0.9	14.1	5.9	0.8	-3.4	18.6
CC(C)C(C(=O)OCC(=O)c1ccc2c(c1)NC(=O)CO2)N1C(=O)c2ccccc2C1=O (configuration not stated)	0.9	7.0	5.0	0.9	3.9	14.9
Cc1ccc(S(=O)(=O)Nc2ccc3c(c2)nc2n3CCN(Cc3ccccc3)C2)cc1	0	95.5*	0.3	0.2	1.3	82.7*
Brc1ccc(-n2cccc2/C=N/n2cnnc2)cc1	0.5	52.8*	0.9	0.3	9.6	74.4*
C=C(C)c1cccc(C(C)(C)NC(=O)N2CCN(c3ccccn3)CC2)c1	0.6	44.3	28.6	0.7	-11.6	27.5
Cn1c(=O)[nH]c(=O)c2c1nc(Br)n2CC(O)c1ccccc1 (configuration not stated)	1	-1.4	-3.9	0.9	-14.8	10.1
Cc1occc1-c1nnc(SCCCC(=O)c2ccc(F)cc2)n1C	0.5	54.1*	-3.8	0.3	5.7	71.5*
O=S(=O)(Nc1ccc(-n2cccc2)cc1)c1ccccc1	0	97.9*	33.2*	0	4.2	100.2*
COC(=O)C(Cc1c[nH]c2ccccc12)NC(=O)CNC(C)=O (configuration not stated)	1	-2.6	14.0	0.9	2.6	12.7
CCCCc1ccc(S(=O)(=O)NCCc2ccncc2)cc1	0.3	67.8*	8.4	0	-9.6	99.5*
Cc1nn(Cc2ccc(Cl)cc2)c2sc(C(=O)OCC(N)=O)cc12	0.2	75.7*	20.1	0.9	-3.2	12.7
NNC(=O)c1ccc([N+](=O)[O-])c(CS(=O)(=O)c2ccc(Cl)cc2)c1	0.7	33.2	1.3	0.3	-2.8	74.8*
COc1ccc(CN(Cc2cccnc2)C(=S)NCCc2ccccc2)cc1OC	0.1	94.5*	-3.7	0	6.1	96.1*
Cc1nn(-c2ccccc2)c2c1C(c1cccnc1)N1C=C(S(=O)(=O)N3CCCCC3)C=CC1=N2 (configuration not stated)	0.9	10.9	-3.5	0.9	0.5	11.0
CCN(CC)C(=O)C1CCCN(c2ccc([N+](=O)[O-])cc2/C=N/NC(=O)c2cccc(O)c2)C1 (configuration not stated)	0.1	93.2*	-2.7	0.1	-1.3	89.2*
C=CCn1c(O)c(C(CC)=NCc2cccnc2)c(=O)[nH]c1=O	0.7	25.7	x	0.5	x	53.6*
CCn1c(CNc2ccccc2Cl)nnc1SCC(=O)NCc1ccccc1	0.8	19.8	-0.9	0.9	8.2	9.4
N/C(=N\OC(=O)c1cc(-c2ccccc2)nc2ccccc12)c1ccc(Cl)cc1	0.5	46.2	-3.9	1	27.3	4.5
Cc1ccc(C(=O)C2=C(O)C(=O)N(CCN3CCOCC3)C2c2ccccn2)o1 (configuration not stated)	1.1	-13.7	2.6	1.2	-1.9	-20.7
O=C(Nc1cccc2cccnc12)c1cccnc1	2.1*	-112.4	13.3	0.5	-1.5	46.2
CC1(C)CC(=O)C2=C(C1)N(c1ccccc1C#N)C(N)=C(C#N)C2c1cccs1 (configuration not stated)	0.3	71.3*	1.4	0.7	-2.7	25.3
Cc1nn(Cc2ccccc2Cl)c2sc(C(=O)NC(C)(C)C)cc12	0.6	42.5	19.5	0.6	-1.3	36.6
CCOc1cc(C2/C(=C(\O)c3cc(C)ccc3C)C(=O)C(=O)N2CCN(C)C)ccc1O (configuration not stated)	1	-4.6	15.1	1.1	-3.7	-13.8

Source: PubChem (several laboratories)
